For test [1], the target named is D(1A) dopamine receptor (Homo sapiens) (UniProt P21728). Nature of the test: HTS Assay for Allosteric Agonists of the Human D1 Dopamine Receptor: Primary Screen for Potentiators (AID 488982). Also: 0% is about no effect. The procedure, abridged: (§1)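 Calcium flux in an inducible, force-coupled HEK293 Trex D1 line (overnight at 30 C): agonist mode is the 180 s kinetic read after compound; potentiator mode is the following 180 s read after dopamine at EC20.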

Test [2] has the same target. Nature of the test: HTS Assay for Allosteric Agonists of the Human D1 Dopamine Receptor: Primary Screen for Antagonists (AID 488983).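 Also: calcium flux response to an EC80 dopamine challenge measured with no-wash dye; nearly all actives have a fitted effect of over 65% in size.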 Also: potency is read from the fitted curve at half-maximal effect. The procedure, abridged: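 Tetracycline-induced HEK293 T-REx cells expressing force-coupled D1 were plated overnight at 30 C, dye-loaded for calcium, and read kinetically. Compounds were pinned in, then an EC80 dopamine challenge followed after 180 s to reveal antagonism.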

The target in test [3] is ATP-dependent 6-phosphofructokinase (Trypanosoma brucei brucei) (UniProt O15648). Nature of the test: qHTS Assay to Find Inhibitors of T. brucei phosphofructokinase: hit validation (AID 492961).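 Also: luminescence reports ADP formed as PFK phosphorylates fructose-6-phosphate with ATP; series mostly up to about 51 µM; % is scaled to controls: 0 for no effect and ±100 for the full control effect.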 The procedure, abridged: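 In this biochemical qHTS validation, titrated compounds were tested against 1.25 nM PFK with 0.1 mM ATP and 0.5 mM F6P. Percent activity came from controls lacking or containing enzyme.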
Sequence of ATP-dependent 6-phosphofructokinase (Trypanosoma brucei brucei) (O15648 whole entry, looked up): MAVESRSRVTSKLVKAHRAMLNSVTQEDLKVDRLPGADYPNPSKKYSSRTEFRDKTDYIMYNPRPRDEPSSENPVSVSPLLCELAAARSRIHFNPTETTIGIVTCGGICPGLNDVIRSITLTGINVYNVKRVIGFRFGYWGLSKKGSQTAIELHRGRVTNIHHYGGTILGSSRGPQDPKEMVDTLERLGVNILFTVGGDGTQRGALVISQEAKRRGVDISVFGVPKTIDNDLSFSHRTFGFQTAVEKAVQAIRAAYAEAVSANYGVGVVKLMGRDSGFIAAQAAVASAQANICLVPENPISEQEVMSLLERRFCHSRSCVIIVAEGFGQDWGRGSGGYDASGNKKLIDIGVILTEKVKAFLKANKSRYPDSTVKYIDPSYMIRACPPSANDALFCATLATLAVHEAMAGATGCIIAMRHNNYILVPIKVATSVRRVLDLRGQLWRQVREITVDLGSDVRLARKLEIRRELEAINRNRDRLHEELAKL

Test [4] can be described thus: Validation screen for small molecules that induce genotoxicity in human embryonic kidney (HEK293T) cells expressing luciferase-tagged ELG1 (AID 493106). Also: 0% is about no effect. The procedure, abridged: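 HEK293T cells expressing luciferase-tagged ELG1 were exposed to compound or DMSO vehicle for 16 hr at 37 °C, 5% CO2. Genotoxic stress raises ELG1 levels, so increased luciferase signal after ONE-Glo addition and 30 min at room temperature marks hits.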

Test [5] addresses ATPase family AAA domain-containing protein 5 (Homo sapiens) (UniProt Q96QE3). Nature of the test: Validation screen for small molecules that inhibit ELG1-dependent DNA repair in human embryonic kidney (HEK293T) cells expressing luciferase-tagged ELG1 (AID 493107). Also: nearly all actives have a fitted effect of over 70% in size. Also: potency is read from the fitted curve at half-maximal effect. The procedure, abridged: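 HEK293T cells expressing luciferase-tagged ELG1 were co-treated with 5-fluorouridine and compound or DMSO for 16 hr at 37 °C, 5% CO2. Luciferase activity was then read with ONE-Glo after 30 min at room temperature; suppressed signal indicates blocked ELG1 function.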

The target in test [6] is Thyrotropin-releasing hormone receptor (Homo sapiens) (UniProt P34981). Nature of the test: qHTS for Small Molecule Agonists and Allosteric Enhancers of Human TRH Receptor: Validation Screen for Agonists (AID 493127;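 active = calcium activation more than 3 SD above the typical response in the agonist read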;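 also: intracellular calcium rise by fluo-8 fluorescence before TRH EC20 addition; 0% is about no effect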). Particulars: TRH receptor agonist cell assay; at 2 µM; stronger effect = higher value. The procedure, abridged:
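TRHR-expressing cells were plated overnight in serum-containing medium, then loaded with fluo-8 calcium dye at room temperature for 30 min–1.5 h. After a 10 s baseline, compound was pin-transferred and calcium fluorescence (ex 480/em 530) read kinetically for agonist response.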

Test [7] can be described thus: Nrf2 qHTS screen for inhibitors: Validation (AID 493153; active = well fitted inhibition curve with a large enough effect in the main read-out, with a control signal flat, not every such curve was filed as active). Particulars: Potency: luciferase luminescence; viability change: measured here: cytotoxicity max response. The procedure, abridged: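 A549 cells carrying an ARE-driven firefly luciferase reporter, in 5% FBS OPTI-MEM, were treated with compounds in concentration-response for 18-24 h at 37°C. Viability was read by CellTiter-Fluor fluorescence, then Nrf2 activity by luciferase luminescence.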

Test [8] in a line: qHTS for Inhibitors of Cell Surface uPA Generation: Validation Assay (AID 493164).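 Also: RAW 264.7 macrophage cells exposed to compound for 18 h; 0% is about no effect.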 In outline: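 RAW 264.7, 4000 cells/well, o/n plating; cpd 7-pt 1:5 dilution 2.45 nM–38.3 uM final; 18 h, 37 C/5% CO2; ATP-Lite, 5 s luminescence exposure.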
In test [9] the target is Galactokinase (Homo sapiens) (UniProt P51570). Nature of the test: qHTS Validation Assay for Inhibitors of Human Galactokinase (GALK) (AID 493189). Also: 0% is about no effect. In outline: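 Compounds were pin-transferred into ATP buffer, then GALK-galactose mix was added (final 5 nM enzyme, 100 uM galactose, 35 uM ATP). After 1 h at room temperature, remaining ATP was measured luminescently.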
Sequence of Galactokinase (Homo sapiens) (P51570 whole entry, looked up): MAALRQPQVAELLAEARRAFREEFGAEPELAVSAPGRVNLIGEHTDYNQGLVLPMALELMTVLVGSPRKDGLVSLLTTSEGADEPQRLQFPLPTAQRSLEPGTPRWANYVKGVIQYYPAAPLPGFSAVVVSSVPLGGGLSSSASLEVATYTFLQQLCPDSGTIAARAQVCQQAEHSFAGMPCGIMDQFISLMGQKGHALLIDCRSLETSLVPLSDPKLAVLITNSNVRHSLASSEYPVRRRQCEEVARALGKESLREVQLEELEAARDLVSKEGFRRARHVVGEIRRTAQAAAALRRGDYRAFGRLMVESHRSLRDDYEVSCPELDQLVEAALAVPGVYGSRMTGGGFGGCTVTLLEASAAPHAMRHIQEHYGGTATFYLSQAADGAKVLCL
Test [10] addresses D(1A) dopamine receptor (Homo sapiens) (UniProt P21728). Nature of the test: HTS Assay for Allosteric Agonists of the Human D1 Dopamine Receptor: Primary Screen for Agonists (AID 488981). Also: 0% is about no effect. In outline:
as §1

Results filed as inconclusive are left out. Active and inactive are the calls of the source. Unless noted, calls follow the shape of the dose curve; as a rule, active = well fitted curve in the direction sought with a large enough effect; inconclusive = small, poorly fitted or top-dose-only effect, or another doubt; inactive = no such curve, though single readings can be large; an effect the other way counts as inactive or inconclusive.

Sequence of Thyrotropin-releasing hormone receptor (Homo sapiens) (P34981 whole entry, looked up): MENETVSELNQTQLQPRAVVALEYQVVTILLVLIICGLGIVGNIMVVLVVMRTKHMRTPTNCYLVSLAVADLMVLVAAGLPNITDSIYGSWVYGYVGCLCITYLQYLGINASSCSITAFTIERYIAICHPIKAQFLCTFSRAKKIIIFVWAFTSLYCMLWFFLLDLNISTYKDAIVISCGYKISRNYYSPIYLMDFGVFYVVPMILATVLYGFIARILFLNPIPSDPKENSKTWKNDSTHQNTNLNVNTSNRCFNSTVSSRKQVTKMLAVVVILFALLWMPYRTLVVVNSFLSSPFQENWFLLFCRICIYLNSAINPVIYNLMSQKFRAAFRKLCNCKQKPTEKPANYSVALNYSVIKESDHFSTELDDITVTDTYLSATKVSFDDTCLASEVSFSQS
Sequence of D(1A) dopamine receptor (Homo sapiens) (P21728 whole entry, looked up): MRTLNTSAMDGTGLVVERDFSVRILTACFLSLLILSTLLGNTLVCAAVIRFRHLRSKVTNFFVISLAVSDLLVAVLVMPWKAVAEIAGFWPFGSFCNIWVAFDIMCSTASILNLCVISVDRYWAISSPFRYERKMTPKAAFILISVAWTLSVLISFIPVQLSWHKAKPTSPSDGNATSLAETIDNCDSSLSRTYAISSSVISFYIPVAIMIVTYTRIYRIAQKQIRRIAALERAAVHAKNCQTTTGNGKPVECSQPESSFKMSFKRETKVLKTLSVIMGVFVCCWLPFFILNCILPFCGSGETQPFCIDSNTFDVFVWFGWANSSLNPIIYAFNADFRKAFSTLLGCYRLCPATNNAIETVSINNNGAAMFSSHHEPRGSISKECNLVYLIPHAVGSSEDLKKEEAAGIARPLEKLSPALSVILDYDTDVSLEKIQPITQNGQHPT
Sequence of ATPase family AAA domain-containing protein 5 (Homo sapiens) (Q96QE3 whole entry, looked up, the tested form may be a part): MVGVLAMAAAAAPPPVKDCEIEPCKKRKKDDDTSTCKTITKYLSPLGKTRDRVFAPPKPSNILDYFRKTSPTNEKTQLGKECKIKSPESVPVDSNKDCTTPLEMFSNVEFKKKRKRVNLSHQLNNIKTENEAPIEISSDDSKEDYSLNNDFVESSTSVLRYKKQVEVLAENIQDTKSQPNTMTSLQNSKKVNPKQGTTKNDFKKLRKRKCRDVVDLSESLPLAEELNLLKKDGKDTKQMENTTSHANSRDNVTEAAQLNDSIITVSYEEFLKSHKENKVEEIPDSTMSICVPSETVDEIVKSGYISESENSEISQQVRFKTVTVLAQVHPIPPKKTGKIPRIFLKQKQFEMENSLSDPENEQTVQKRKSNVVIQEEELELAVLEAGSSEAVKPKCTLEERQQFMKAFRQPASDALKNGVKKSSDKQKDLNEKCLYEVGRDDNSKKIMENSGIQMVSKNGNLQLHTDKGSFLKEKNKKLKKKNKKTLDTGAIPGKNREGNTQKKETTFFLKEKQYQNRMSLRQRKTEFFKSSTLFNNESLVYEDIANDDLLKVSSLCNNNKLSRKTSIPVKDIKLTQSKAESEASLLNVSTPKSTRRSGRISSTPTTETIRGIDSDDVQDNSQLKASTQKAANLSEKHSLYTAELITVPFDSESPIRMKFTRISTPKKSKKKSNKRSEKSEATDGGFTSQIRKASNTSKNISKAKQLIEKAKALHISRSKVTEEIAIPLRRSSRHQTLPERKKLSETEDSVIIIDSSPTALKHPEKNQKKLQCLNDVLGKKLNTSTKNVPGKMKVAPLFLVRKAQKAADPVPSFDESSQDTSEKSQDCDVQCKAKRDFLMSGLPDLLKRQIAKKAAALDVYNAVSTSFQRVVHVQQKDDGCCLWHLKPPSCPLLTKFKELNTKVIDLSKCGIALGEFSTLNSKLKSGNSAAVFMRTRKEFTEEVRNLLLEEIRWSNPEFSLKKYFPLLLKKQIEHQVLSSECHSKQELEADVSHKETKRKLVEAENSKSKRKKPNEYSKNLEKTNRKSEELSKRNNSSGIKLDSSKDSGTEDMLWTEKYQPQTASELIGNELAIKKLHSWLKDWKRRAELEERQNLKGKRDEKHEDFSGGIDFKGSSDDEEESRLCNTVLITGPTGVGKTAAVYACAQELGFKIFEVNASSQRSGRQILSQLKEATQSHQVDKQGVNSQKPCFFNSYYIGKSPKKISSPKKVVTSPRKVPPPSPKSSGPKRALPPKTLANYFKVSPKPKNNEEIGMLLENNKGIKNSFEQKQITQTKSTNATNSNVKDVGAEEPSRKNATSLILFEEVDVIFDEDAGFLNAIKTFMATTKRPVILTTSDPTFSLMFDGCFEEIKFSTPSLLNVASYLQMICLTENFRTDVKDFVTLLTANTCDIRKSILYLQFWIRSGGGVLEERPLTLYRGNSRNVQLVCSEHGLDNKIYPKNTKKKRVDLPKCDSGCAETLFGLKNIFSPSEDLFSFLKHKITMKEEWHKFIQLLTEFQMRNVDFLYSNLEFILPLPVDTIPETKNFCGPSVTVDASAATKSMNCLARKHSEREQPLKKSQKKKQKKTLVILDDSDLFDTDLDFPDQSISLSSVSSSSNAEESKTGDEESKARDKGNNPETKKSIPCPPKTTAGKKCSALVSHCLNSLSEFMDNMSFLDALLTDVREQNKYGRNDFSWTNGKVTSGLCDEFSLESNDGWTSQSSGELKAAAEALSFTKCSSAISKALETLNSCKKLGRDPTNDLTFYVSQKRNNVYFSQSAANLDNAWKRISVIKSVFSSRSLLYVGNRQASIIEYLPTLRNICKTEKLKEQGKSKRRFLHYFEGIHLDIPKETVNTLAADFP

`CCO/C([O-])=N/c1c[n+](N2CCOCC2)no1`: the Potency result in [1], in test [2], in [4], in test [5] and in test [7] was “inactive” in each case. Besides, the molecule was classed as inactive in test [3], in test [8] and in [9]. Further, in [6], the activation was -0.0625% (inactive). Further, the viability change in test [7] is 7.49%.

As to `O=c1[nH]c(=O)n([C@H]2C[C@H](O)[C@@H](CO)O2)cc1Br`, the Potency result in [10], in [1] and in [5] was “inactive” throughout. Also, the outcome in test [3], in test [8] and in test [9] was inactive. Further, the activation in test [6] is 1% (inactive).

Regarding `c1ccc2c(c1)CCCC2C1=NCCN1` (stereo unspecified), the Potency entry in [10], in test [4], in test [5] and in [7] was “inactive” throughout. Further, the viability change in test [7] is -0.882%. Besides, the outcome in [8] and in [9] was inactive.

As to `CC1=NS(=O)(=O)c2cc(Cl)ccc2N1`, the Potency entry in test [10], in test [4], in test [5] and in [7] was “inactive” in each case. The viability change in test [7] came out at 3.36%. The molecule was classed as inactive in test [8] and in test [9].

`Cc1nc2sccn2c(=O)c1CCN1CCC(=C(c2ccc(F)cc2)c2ccc(F)cc2)CC1`: the Potency result in [10], in test [1], in test [4] and in [7] was “inactive” each time. Moreover, the molecule was called inactive in [3], in test [8] and in [9]. Also, in [7], the viability change is -8.03%.

In the case of `C[n+]1cc2c3c(ccc2c2ccc4cc5c(cc4c21)OCO5)OCO3`, the Potency result in [10] and in [1] was “inactive” in each case. For the same molecule, in [6], the activation is 2.44% (inactive). Further, the call in test [8] and in test [9] was inactive.

Take `CN(C)CCCN1c2ccccc2Sc2ccccc21`: the Potency result in test [1], in [4] and in test [7] was “inactive” in each case. In addition, the Potency in test [2] was 5.01 µM (active). Further, the molecule was called inactive in test [3], in test [8] and in test [9]. For the same molecule, in [6], the activation was 8% (inactive). Moreover, the viability change in [7] is 1.11%.

For `COC(=O)[C@@H](N)Cc1ccc(O)c(O)c1`, the Potency result in [1], in test [2], in [4], in test [5] and in [7] was “inactive” each time. Moreover, the molecule was classed as inactive in [3], in test [8] and in [9]. The activation in test [6] was 1% (inactive). Besides, in [7], the viability change was -11.8%.

For the molecule `CC(C)(C)NCC(O)c1cc(O)cc(O)c1` (stereo unspecified), the Potency entry in test [1], in test [4], in test [5] and in test [7] was “inactive” in each case. Further, the viability change in [7] was found to be 2.92%. The call in test [8] and in [9] was inactive.

Consider `CC(=O)OC(C)C[N+](C)(C)C` (stereo unspecified), for which the Potency result in test [1], in test [4] and in [5] was “inactive” each time. Further, the molecule was classed as inactive in [8] and in [9].

In the case of `CCCN(CCC)CCc1cccc2c1CC(=O)N2`, the Potency result in [1], in [2], in test [4], in test [5] and in test [7] was “inactive” each time. For the same molecule, the viability change in test [7] was determined as 1.11%. In addition, the result in test [8] and in test [9] was inactive.

`CCCNC(C)C(=O)Nc1ccccc1C` (stereo unspecified): the Potency result in test [1], in test [4], in [5] and in [7] was “inactive” in each case. Moreover, the activation in test [6] is 1.5% (inactive). In [7], the viability change is -6.89%. The call in [8] and in test [9] was inactive.

Take `CCN(CC)CCNC(=O)c1cc(S(C)(=O)=O)ccc1OC`: the Potency result in test [1], in [4], in [5] and in test [7] was “inactive” each time. The call in test [3], in [8] and in test [9] was inactive. In addition, the viability change in test [7] was 10.1%.

On to `CCc1c(C)[nH]c2c1C(=O)C(CN1CCOCC1)CC2` (stereo unspecified), for which the Potency entry in [1], in test [4], in test [5] and in test [7] was “inactive” throughout. Further, the Potency in [2] is 14.1 µM (active). Also, in test [6], the activation was 0.75% (inactive). The viability change in [7] turned out to be 1.73%. In addition, the result in [8] and in test [9] was inactive.

Take `NC(=O)N1c2ccccc2C=Cc2ccccc21`: the Potency result in [1], in [2], in test [4], in test [5] and in test [7] was “inactive” throughout. Besides, the activation in [6] was 0.625% (inactive). In addition, the viability change in [7] is -0.0645%. For the same molecule, the outcome in test [8] and in test [9] was inactive.

On to `C[C@@H](O)[C@H]1C(=O)N2C(C(=O)O)=C(SCCN=CN)C[C@H]12`, for which the Potency entry in test [1], in test [4] and in [5] was “inactive” each time. For the same molecule, the molecule was classed as inactive in [8].

As for `NC/C=C/C(=O)O`, the Potency entry in [1], in test [4], in test [5] and in [7] was “inactive” each time. Besides, the outcome in [3], in test [8] and in [9] was inactive. Also, the activation in [6] is 0.688% (inactive). In addition, the viability change in test [7] is -0.253%.

For `O=C(CCCN1CCC(O)(c2cccc(C(F)(F)F)c2)CC1)c1ccc(F)cc1`, the Potency result in test [1], in [4] and in test [7] was “inactive” throughout. The result in test [3] and in [8] was inactive. Further, the activation in [6] is 3.56% (inactive). Also, the viability change in test [7] is -9.85%.

On to `CCCCOCCOCCOCc1cc2c(cc1CCC)OCO2`, for which, in test [3], the outcome was inactive.

`COCC(=O)O[C@]1(CCN(C)CCCc2nc3ccccc3[nH]2)CCc2cc(F)ccc2[C@@H]1C(C)C`: the Potency entry in test [1] and in test [4] was “inactive” in each case. The outcome in [3], in [8] and in test [9] was inactive. The Potency in test [5] was 18.3 µM (active).

Take `CN(C)C(=O)Oc1ccc[n+](C)c1`: the Potency entry in [1], in test [4] and in test [7] was “inactive” each time. The outcome in test [3], in [8] and in [9] was inactive. Also, in test [7], the viability change is -10.4%.

Values taken from PubChem BioAssay (NCATS).
